# Laboratory results reported in the supplement of paper PMC6555819.
# Columns and labels:
# Experiment in all cases: PBM binding z-score (relative to random genomic background probes); higher = stronger binding; sequences stand for … in GC…GCGATTGACAGCGTAGAATGAAGG
# [1] = tested on: FXR:RXRa (NR concentration 270 nM, RXRa partner concentration 90 nM)
# In short: (§1)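 On custom Agilent 4×180K arrays, double-stranded probes with 34-nt variable regions carried direct-repeat seeds, single-nucleotide variants, half-site ablations or random human genomic background. Ligand-free nuclear receptor dimers were applied for 1 h, and binding was read with antibodies against each partner (one per run). Binding z-scores come from regression-normalized fluorescence, with the random background probes as reference.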
# [2] = tested on: LXRa:RXRa (NR concentration 270 nM, RXRa partner concentration 90 nM)
# In short: as §1
# [3] = tested on: LXRa homodimer (NR concentration 270 nM)
# In short: as §1
# [4] = tested on: LXRb:RXRa (NR concentration 270 nM, RXRa partner concentration 90 nM)
# In short: as §1
# [5] = tested on: LXRb homodimer (NR concentration 270 nM)
# In short: as §1
# [6] = tested on: PPARa:RXRa (NR concentration 270 nM, RXRa partner concentration 90 nM)
# In short: as §1
# [7] = tested on: PPARg:RXRa (NR concentration 180 nM, RXRa partner concentration 90 nM)
# In short: as §1
# [8] = tested on: PPARg:RXRa 270nM:90nM, anti-RXR (NR concentration 270 nM, RXRa partner concentration 90 nM)
# In short: as §1
# [9] = tested on: PPARg:RXRa 30nM:10nM, anti-RXR (NR concentration 30 nM, RXRa partner concentration 10 nM)
# In short: as §1
# [10] = tested on: PPARg:RXRa 90nM:30nM, anti-RXR (NR concentration 90 nM, RXRa partner concentration 30 nM)
# In short: as §1
Sequence,PBM binding z-score [1],PBM binding z-score [2],PBM binding z-score [3],PBM binding z-score [4],PBM binding z-score [5],PBM binding z-score [6],PBM binding z-score [7],PBM binding z-score [8],PBM binding z-score [9],PBM binding z-score [10]
ATATCTAGGTAACCAAGTTCAGTGAATGCCGAAC,0.636,0.866,0.932,0.565,0.434,2.98,4.48,3.23,1.23,2.32
ATCTCTAGGTAACAAGTTCAGTGAAAGAGAGGAC,0.883,1.09,0.507,0.886,1.21,1.82,1.52,1.92,0.986,1.73
GCAGACAGTTGAAACGCAGGTAACTCAGGGTGGC,-0.0356,-0.382,-0.506,-0.476,-0.589,-0.162,0.287,-0.573,-0.78,-0.65
AGAATAAGGTTATACGTAGATCAGGGAAGAAAGT,1.99,1.9,0.223,1.56,0.0959,2.65,1.67,1.3,0.895,1.04
CGTACAGGGTCAGCTAGGCCAGAGTAGGGACGGC,5.16,2.66,-0.281,1.94,-0.514,4.22,3.14,3.3,0.448,1.84
ATCTCTAGGTAACTAGTTCAGTGAAAGAGAGGAC,0.133,0.11,-0.0189,0.143,0.75,0.794,0.87,0.974,0.417,0.722
TAAACAGGGTCAAAGGCCAGAGTACGAATGTCGA,7.35,5.57,0.675,4.69,1.48,6.49,9.15,8.05,6.91,8.47
ACTGGCAGGCCAAGGGTCACTCAAGATTAGTCCG,2.36,2.55,-0.0676,2.36,-0.732,3.88,5.21,5.21,3.1,5.1
ATCTATAGGTAAAAGTTCAGTGAATCCCGAGGAT,0.696,1.58,1.09,1.06,0.602,3.99,6.8,6.94,5.53,7.36
TCTAGCTGGCCAGAGGGTCACTCAAGAGGTACGG,1.2,0.792,-0.669,1.05,-0.983,1.89,0.596,1.85,1.77,1.44
CCTACTGGGCCAAATGTCATTGATTCCAATGCTC,0.068,-0.00295,-0.00298,0.307,-0.155,3.42,7,7.26,6.52,7.54
TCTAGTTGGTCACGGAGCTCACACACGACGGGTA,0.213,0.0936,-0.438,0.0145,-0.134,0.663,0.998,1.56,2.94,2.33
CAGCCTAAGTCAGGGCCAGTATAGGAGGAACGTT,-0.194,-0.51,-0.309,-0.69,-1.28,-0.483,0.0918,-0.709,-0.0751,-0.475
CGTCCAAGGTCAATGCTAGGTGAGTGAAAGCATT,5.97,4.36,0.361,3.28,0.445,4.69,3.49,4,0.812,2.99
GCTCGGAGGACAAGGTCCGAGCTTTGTCCGTAGA,-0.694,-0.575,-1.02,-1.07,-1.61,-0.595,-1.19,-0.67,-1.34,-1.09
TAGCCTAGGTCATGCGGGCCAGTATGGTGTCGGC,3.96,3.27,-0.0396,1.44,-0.233,3.43,1.79,2.41,-0.0378,1.2
ACGAGCAGGCCAAGGGTCACTCAAGATTAGTCCG,2.54,2.98,0.215,2.7,-0.627,4.15,5.95,6.33,3.74,5.66
TCTCGGAGGACACGAAAGGTCAGACCTCGACATC,3.09,3.69,3.12,3.51,-0.0358,3.57,1.38,2.68,2.63,2.67
ATCTCTAAGTAAAAGTTCAGTGAATCCCGAGGAT,0.433,1.11,1.36,0.807,1.04,1.6,1.9,3.87,2.04,3.47
GCTAGTTGGTTAGTAAAAGGTCACACACCGGTCG,2.97,4.33,4.85,4.1,1.08,4.6,2.08,3.55,1.87,3.47
CCTTACTGGTCACTCCAGGTTATAGCATCGGAGT,0.959,4.64,1.95,1.39,0.798,0.503,0.265,0.0704,0.0345,0.0913
AGAACGAGGTCAATGAGTTGATAGCACGGGTGGC,7.39,5.21,0.873,4.04,1.3,5.6,6.36,6.01,3.19,5.11
CGTCCAAGGTCAGAGAGGTCAGTGAATGCCGAGT,6.03,5.21,3,4.19,0.123,4.72,3.4,4.41,0.873,3.2
ACAATGAGGTTATACGTAGATCAGGGAAGAAAGT,2.38,2.12,-0.0615,1.59,0.813,2.93,1.84,1.69,0.688,0.925
TTACCAAGGTGAGCTGAGGTCGTTTATCCAACTC,2.17,1.37,-0.142,0.978,-0.227,1.61,-0.0022,0.829,-0.0958,0.644

Sequence,PBM binding z-score [1],PBM binding z-score [2],PBM binding z-score [3],PBM binding z-score [4],PBM binding z-score [5],PBM binding z-score [6],PBM binding z-score [7],PBM binding z-score [8],PBM binding z-score [9],PBM binding z-score [10]
TCTAGCAGGCCAGAGGGTCACTCGAGAGGTACGG,0.927,0.659,-0.59,0.806,-1.36,2.11,1.36,2.59,1.79,2.52
TCTGCTAGGTCAACGATGGTCGGCTAATCTGCTA,3.06,2.14,-0.28,1.11,-0.00978,2.9,2.1,3.01,1.81,2.42
CGTCCAAGGTCAATGCTATGTCAGTGAAAGCATT,6.33,4.8,0.645,3.67,0.692,4.99,3.66,4.41,1.02,2.95
GCTATTAGTTGAAAGGGCAAACGAATGATTCTCG,0.733,0.93,0.494,1.13,-0.0679,2.7,2.92,4.48,2.73,4.34
GATACAGGGTCAAGGCCAGAGAACGCGTATTGAT,6.78,4.32,0.0774,3.59,-0.239,5.57,5.91,5.64,2.25,4.54
AATACAGTGTCACTAGGCCAGAGTAGGTACGAAT,-0.0447,0.0759,-0.316,-0.0896,-0.131,1.44,1.82,1.52,0.462,0.705
CCTTACGGCTCACTGACAGGTTATAGCATTTGGA,0.367,0.347,0.304,0.294,-0.0562,0.311,0.426,-0.0307,0.448,0.0518
ATATGTAGGTTACATCCAGGTCATTCAGGCTATG,2.67,4.56,3.72,3.08,0.989,4.38,5.7,4.88,2.67,4.04
GATACATGGTCAAGGCCAGAGTACGCGTATTGAT,-0.39,-0.622,-0.276,-0.463,-0.821,-0.215,0.872,0.016,0.162,0.303
CCTACTGGGTCAAGGTCATTGATCAGTCAAAGCA,6.14,5.13,2.13,4.83,0.0227,6.04,8.59,7.05,5.09,6.81
TCTATTAGTTGAAGGGCAACCGCCGAGTCCGTTT,0.913,0.871,0.578,0.586,0.231,0.935,-0.454,2.19,3.81,2.91
TCATATAGGTAAAAGGTGAAAGTAGGTGTGGTAA,2.28,2.13,0.449,2.3,0.226,5.4,9.14,8.72,8.11,9.43
TCTGCTAGGTCAAAGATGGTCAGCTAATCTGCTA,3.55,3.06,0.0702,2.07,0.0441,3.73,3.32,4.37,2.61,3.76
ATCTCTAGGTAACCACGTTCAGTGAATGCCGAAC,-0.0584,-0.141,0.335,-0.0295,0.814,0.308,0.571,0.503,0.0771,0.0954
ACTATTAGATGACTTAGGGCAACCGATACGACGC,0.344,0.353,0.702,0.165,1.14,0.0577,1.25,0.22,0.441,0.295
CCTTACGGGTCACGCCAGGTTATAGCATCGGAGT,6.4,6.03,0.573,4.1,-0.0774,5.57,6.03,6.08,2.72,4.76
ATCTCTAGGTAAGACTCAGTTCTGTGAAGAACGC,0.335,0.184,0.199,0.00724,0.696,0.118,-0.0876,-0.0102,-0.0402,-0.012
TCGAGTAGGTTAGTCGGGACATTCAGCCAACATA,2.7e-05,0.0232,-0.222,-0.141,-1.03,0.291,0.156,0.639,0.983,0.955
CGAACTAGGTCAGAAGAGGACAGTGAAGGATGAT,1.71,1.24,-0.161,0.331,-0.576,3.14,5.79,4.62,2.29,4.02
TGTCAAAGTTAAAAGGTAACGTAAGTATCCACAC,0.429,0.482,-0.245,0.823,-0.178,2.09,2.26,3.15,1.03,2.13
ACTATTAGTTGAGACGAGTGCAACCGATAGGTTG,-0.26,-0.238,-0.221,-0.356,-0.0624,-0.254,0.511,0.0303,-0.299,-0.303
AGAATGAGGTTATTAAGATCAGAGAATTGCGGTC,1.56,1.62,0.0516,1.19,0.109,2.71,1.59,1.75,0.553,1.22
TAGCCTAGGCCATTCAGGGGCCAGTATAGAAAGC,-0.487,-0.796,-0.549,-0.624,-0.52,-0.185,0.0353,-0.377,-0.468,-0.511
CCTCGGAGGACAATAGGAGGTCAGAGCTGCCAGA,0.746,2.4,3.23,1.38,-0.2,1.87,0.443,0.389,-0.612,-0.255
